The supplement of paper PMC11865577
Where a name gives a salt, the structure may show the parent alone.

Tested on: SARS-CoV-2 low-rank motif (SARS-low)
Assay: normalised indicator fluorescence (fraction of RNA + indicator signal without compound); higher = less displacement of indicator (weaker competition)
Details: compound concentration: 5 uM, 30 min
How it was run: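 In 96-well plates, RNA was combined with a TO-PRO-1 or TO-PRO-3 indicator in 20 mM phosphate pH 7.0 containing 20 mM NaCl and 80 mM KCl. Each compound was added as 0.25 μL of a 1 mM DMSO stock, giving about 5 uM final, and fluorescence was read on an Infinite 200 PRO after 30 min (excitation 485 or 620 nm). Values are the blank-corrected indicator fluorescence (buffer plus indicator subtracted) divided by the signal of RNA plus indicator without compound, averaged over two independent experiments.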

[1] = indicator: TO-PRO-1 0.1 uM, RNA concentration: 0.1 uM
[2] = indicator: TO-PRO-3 0.5 uM, RNA concentration: 0.5 uM

O=C1O[C@H]([C@@H](O)CO)C(O)=C1O [L(+)-Ascorbic acid]
normalised indicator fluorescence [1]: 1.18
normalised indicator fluorescence [2]: 1.24

CC(C)c1cc(-c2n[nH]c(=O)n2-c2ccc3c(ccn3C)c2)c(O)cc1O [Ganetespib]
normalised indicator fluorescence [1]: 1.26
normalised indicator fluorescence [2]: 1.28

CO[C@@H]1[C@H](N(C)C(=O)c2ccccc2)C[C@H]2O[C@]1(C)n1c3ccccc3c3c4c(c5c6ccccc6n2c5c31)C(=O)NC4 [Midostaurin]
normalised indicator fluorescence [2]: 1.35

CC(=O)O[C@H]1C[C@@]2(C)[C@@H](C[C@@H](O)[C@H]3[C@@]4(C)CC[C@@H](O)[C@@H](C)[C@@H]4CC[C@@]32C)/C1=C(\CCC=C(C)C)C(=O)O [Fusidine]
normalised indicator fluorescence [1]: 1.26
normalised indicator fluorescence [2]: 1.12

C[C@H]1[C@H](C)CC[C@]2(C(=O)O)CC[C@]3(C)C(=CC[C@@H]4[C@@]5(C)C[C@@H](O)[C@H](O)[C@@](C)(CO)[C@@H]5CC[C@]43C)[C@H]12 [Asiatic acid]
normalised indicator fluorescence [1]: 1.08
normalised indicator fluorescence [2]: 0.985

Nc1c(Br)cc(Br)cc1CN[C@H]1CC[C@H](O)CC1 [Ambroxol]
normalised indicator fluorescence [1]: 0.985
normalised indicator fluorescence [2]: 0.984

O=C(COc1ccc(Cl)cc1)NC1CCC(NC(=O)COc2ccc(Cl)cc2)CC1 (stereo unspecified)
normalised indicator fluorescence [1]: 1.05
normalised indicator fluorescence [2]: 0.94

COC1=C2C[C@@H](C)C[C@H](OC)[C@H](O)[C@@H](C)/C=C(\C)[C@H](OC(N)=O)[C@@H](OC)/C=C\C=C(/C)C(=O)NC(=CC1=O)C2=O [Geldanamycin]
normalised indicator fluorescence [1]: 1.15
normalised indicator fluorescence [2]: 1.36

CC(=O)Oc1c(C)c(C)c2c(c1C)CCC(C)(CCC[C@H](C)CCC[C@H](C)CCCC(C)C)O2 (stereo partly specified) [Vitamin E Acetate]
normalised indicator fluorescence [1]: 1.05
normalised indicator fluorescence [2]: 1.21

C[C@H]1Oc2cc(cnc2N)-c2c(nn(C)c2C#N)CN(C)C(=O)c2ccc(F)cc21 [Lorlatinib]
normalised indicator fluorescence [1]: 1.13
normalised indicator fluorescence [2]: 1.23

O=C(/C=C/C=C/c1ccc2c(c1)OCO2)N1CCCCC1 [Piperine]
normalised indicator fluorescence [1]: 1.02
normalised indicator fluorescence [2]: 1.15

Oc1cc(O)c2c(c1)O[C@H](c1ccc(O)c(O)c1)[C@@H](O)C2 [Cianidanol]
normalised indicator fluorescence [1]: 1.39
normalised indicator fluorescence [2]: 1.17

O=c1cc(-c2ccc(O)c(-c3c(O)cc(O)c4c(=O)cc(-c5ccc(O)cc5)oc34)c2)oc2cc(O)cc(O)c12 [Amentoflavone]
normalised indicator fluorescence [1]: 1.31

CN1CCN(c2ccc(C(=O)Nc3n[nH]c4ccc(Cc5cc(F)cc(F)c5)cc34)c(NC3CCOCC3)c2)CC1 [Entrectinib]
normalised indicator fluorescence [1]: 1.16
normalised indicator fluorescence [2]: 1.39

N#Cc1c(NC(=O)c2cccc3ccccc23)sc2c1CCCC2
normalised indicator fluorescence [1]: 1.03
normalised indicator fluorescence [2]: 1.1

O=c1ccc2ccc(O)c(O)c2o1 [Daphnetin]
normalised indicator fluorescence [1]: 1.04
normalised indicator fluorescence [2]: 0.935

CNC(=O)c1ccc(C)c(-n2c(C)cc(OCc3ccc(F)cc3F)c(Br)c2=O)c1
normalised indicator fluorescence [1]: 1.01
normalised indicator fluorescence [2]: 1.07

Nc1ncnc2c1ncn2[C@@H]1O[C@H](CO)[C@@H](O)[C@@H]1O [Vidarabine]
normalised indicator fluorescence [1]: 1.11
normalised indicator fluorescence [2]: 1.17

Oc1ccc(OC2CCCCO2)cc1 (stereo unspecified) [Deoxyarbutin]
normalised indicator fluorescence [1]: 1.17
normalised indicator fluorescence [2]: 0.988

Cc1cccc(CC(=O)N2CCc3c2ccc(-c2cn(C)c4ncnc(N)c24)c3F)n1
normalised indicator fluorescence [1]: 1.06
normalised indicator fluorescence [2]: 1.05

C[C@@H]1O[C@@H](O[C@@H]2[C@@H](O)[C@H](OCCc3ccc(O)c(O)c3)O[C@H](CO)[C@H]2OC(=O)/C=C/c2ccc(O)c(O)c2)[C@H](O)[C@H](O)[C@H]1O [Verbascoside]
normalised indicator fluorescence [2]: 1.16

CC(=O)CCCCn1c(=O)c2c(ncn2C)n(C)c1=O [Pentoxifylline]
normalised indicator fluorescence [1]: 1.23
normalised indicator fluorescence [2]: 1.05

[I-].[K+] [Potassium iodide]
normalised indicator fluorescence [1]: 1.21
normalised indicator fluorescence [2]: 1.29

COC(=O)c1ccc([C@H]2c3[nH]c4ccccc4c3C[C@H](C(=O)OC)N2C(=O)CCl)cc1
normalised indicator fluorescence [1]: 1
normalised indicator fluorescence [2]: 1.16

Cn1cc(-c2ccc3c(c2)CCN3C(=O)Cc2cccc(C(F)(F)F)c2)c2c(N)ncnc21
normalised indicator fluorescence [1]: 1.35
normalised indicator fluorescence [2]: 1.24

COC(=O)C1=CC[C@@]23CC[C@@H]([C@@](C)(/C=C/C=C(\C)C(=O)O)OC2=O)[C@@]3(OC(C)=O)CC1 [Pseudolaric Acid B]
normalised indicator fluorescence [1]: 0.981
normalised indicator fluorescence [2]: 1.27

Cc1oncc1C(=O)Nc1ccc(C(F)(F)F)cc1 [Leflunomide]
normalised indicator fluorescence [1]: 1.07
normalised indicator fluorescence [2]: 1.12

CC(C)(O)[C@@H]1CC[C@](C)([C@H]2[C@@H](O)C[C@@]3(C)[C@@H]4C[C@H](O)[C@H]5C(C)(C)[C@@H](O[C@@H]6OC[C@@H](O)[C@H](O)[C@H]6O[C@@H]6O[C@H](CO)[C@@H](O)[C@H](O)[C@H]6O)CC[C@@]56C[C@@]46CC[C@]23C)O1 [Astragaloside III]
normalised indicator fluorescence [1]: 1.03
normalised indicator fluorescence [2]: 0.988

CNc1ccc([N+](=O)[O-])c(Nc2ccc3[nH]ncc3c2)n1
normalised indicator fluorescence [1]: 1.01
normalised indicator fluorescence [2]: 1.14

Cn1cc(C2=C(c3cn(CCCSC(=N)N)c4ccccc34)C(=O)NC2=O)c2ccccc21 [Ro 31-8220 Mesylate]
normalised indicator fluorescence [2]: 1.01

C[C@H](CCC(=O)NCCS(=O)(=O)O)[C@H]1CC[C@H]2[C@@H]3[C@@H](O)C[C@@H]4C[C@H](O)CC[C@]4(C)[C@H]3CC[C@]12C [Tauroursodeoxycholic Acid]
normalised indicator fluorescence [1]: 1.21
normalised indicator fluorescence [2]: 1.52

N=C(NCCCCCCNC(=N)NC(=N)Nc1ccc(Cl)cc1)NC(=N)Nc1ccc(Cl)cc1 [Chlorhexidine]
normalised indicator fluorescence [1]: 1.11
normalised indicator fluorescence [2]: 1.16

O=[N+]([O-])c1ccc(-c2nc(-c3ccc(F)cc3)c(-c3ccncc3)[nH]2)cc1
normalised indicator fluorescence [2]: 0.939

O=c1cc(-c2ccc(O)cc2)oc2cc(O)cc(O)c12 [Apigenin]
normalised indicator fluorescence [1]: 1.22
normalised indicator fluorescence [2]: 1.27

Oc1ccc(OCc2ccccc2)cc1 [Monobenzone]
normalised indicator fluorescence [1]: 1.17
normalised indicator fluorescence [2]: 1.21

Cc1c(C)c2c(c(C)c1O)CCC(C)(C(=O)O)O2 (stereo unspecified) [Trolox]
normalised indicator fluorescence [1]: 1.24
normalised indicator fluorescence [2]: 1.07

CCc1oc2ccccc2c1C(=O)c1cc(Br)c(O)c(Br)c1 [Benzbromarone]
normalised indicator fluorescence [1]: 1.02
normalised indicator fluorescence [2]: 1.4

COc1nc(-c2ccc3c(c2)OCO3)n(-c2ccc(NC(=O)CSc3ccccc3)cc2)n1 [SecinH3]
normalised indicator fluorescence [1]: 1.55
normalised indicator fluorescence [2]: 0.816

O=C1c2c(O)cc(O)cc2OC(c2ccc(O)c(O)c2)C1O (stereo unspecified) [Taxifolin]
normalised indicator fluorescence [1]: 1.25
normalised indicator fluorescence [2]: 1.31

CCNC(=O)c1[nH]nc(-c2cc(Cl)c(O)cc2O)c1-c1ccc(OC)cc1
normalised indicator fluorescence [1]: 1.25
normalised indicator fluorescence [2]: 1.22

Cc1c(C)c2c(c(C)c1O)CC[C@@](C)(CCC[C@H](C)CCC[C@H](C)CCCC(C)C)O2 [Vitamin E]
normalised indicator fluorescence [1]: 1.07
normalised indicator fluorescence [2]: 1.16

COc1ccc(C2CC(=O)c3c(O)cc(OC4OC(COC5OC(C)C(O)C(O)C5O)C(O)C(O)C4O)cc3O2)cc1OC (stereo unspecified) [Methyl hesperidin]
normalised indicator fluorescence [1]: 1.08
normalised indicator fluorescence [2]: 1.37

COc1ccc(-c2nc(-c3cc(C(F)(F)F)cc(C(F)(F)F)c3)n(Cc3ccc(C(N)=O)cc3)c2-c2ccc(OC)cc2)cc1 [Apoptozole]
normalised indicator fluorescence [1]: 1.12
normalised indicator fluorescence [2]: 1.14

Cc1cc(C(C)(C)C)c(O)c(C(C)(C)C)c1
normalised indicator fluorescence [1]: 1.26
normalised indicator fluorescence [2]: 1.23

CN(C)C[C@@H]1CCn2cc(c3ccccc32)C2=C(C(=O)NC2=O)c2cn(c3ccccc23)CCO1 [Ruboxistaurin hydrochloride]
normalised indicator fluorescence [1]: 1.14
normalised indicator fluorescence [2]: 0.961

OC[C@H]1O[C@@H](Oc2ccc(O)cc2)[C@H](O)[C@@H](O)[C@@H]1O [Arbutin]
normalised indicator fluorescence [1]: 1.1
normalised indicator fluorescence [2]: 1.25

O=C(NC(Cc1cc(=O)[nH]c2ccccc12)C(=O)O)c1ccc(Cl)cc1 (stereo unspecified) [Rebamipide]
normalised indicator fluorescence [1]: 1.3
normalised indicator fluorescence [2]: 1.07

O=C(O)CCc1ccc(O)cc1O [Hydroumbellic acid]
normalised indicator fluorescence [1]: 1.15
normalised indicator fluorescence [2]: 1.15

C1CCN2C[C@@H]3C[C@@H](CN4CCCC[C@@H]34)[C@H]2C1 [(-)-Sparteine sulfate pentahydrate]
normalised indicator fluorescence [1]: 1.05
normalised indicator fluorescence [2]: 0.993

CC(C)OC(=O)CCC/C=C\C[C@@H]1[C@@H](CC[C@@H](O)CCc2ccccc2)[C@H](O)C[C@@H]1O [Latanoprost]
normalised indicator fluorescence [1]: 1.12
normalised indicator fluorescence [2]: 1.2

CC1(C)C=Cc2c(ccc3c2OC[C@@H](c2ccc(O)cc2O)C3)O1 [Glabridin]
normalised indicator fluorescence [1]: 1.12
normalised indicator fluorescence [2]: 1.2

Fc1ccc(-c2nc3n(c2-c2ccncc2)CCS3)cc1
normalised indicator fluorescence [1]: 1.3
normalised indicator fluorescence [2]: 1.15

CC(=O)O[C@H]1C[C@@]2(C)[C@@H](C[C@@H](O)[C@H]3[C@@]4(C)CC[C@@H](O)[C@@H](C)[C@@H]4CC[C@@]32C)/C1=C(\CCC=C(C)C)C(=O)O [Sodium fusidate]
normalised indicator fluorescence [1]: 1.11
normalised indicator fluorescence [2]: 1.04

NNC(=O)c1ccncc1 [Isoniazid]
normalised indicator fluorescence [1]: 1.12
normalised indicator fluorescence [2]: 1.13

CN1CCN(c2nc(C3=C(c4c[nH]c5ccccc45)C(=O)NC3=O)c3ccccc3n2)CC1 [Sotrastaurin]
normalised indicator fluorescence [1]: 1.4
normalised indicator fluorescence [2]: 1.29

O=CN1CC/C(=C/c2ccc3c(c2)OCO3)C1=O
normalised indicator fluorescence [1]: 1.02
normalised indicator fluorescence [2]: 1.08

Oc1ccc(-c2nc(-c3ccc(F)cc3)c(-c3ccncc3)[nH]2)cc1
normalised indicator fluorescence [1]: 1.2
normalised indicator fluorescence [2]: 1.23

N#CC(c1ccnc(OCc2ccc(CN3CCOCC3)cc2)n1)c1nc2ccccc2s1 (stereo unspecified)
normalised indicator fluorescence [1]: 1.59
normalised indicator fluorescence [2]: 0.556

Cc1c(F)cc(C(=O)NC2CC2)cc1-c1ccc(C(=O)NCC(C)(C)C)cn1 [Losmapimod]
normalised indicator fluorescence [1]: 1.24
normalised indicator fluorescence [2]: 1.04

N=C(NCCCCCCNC(=N)NC(=N)Nc1ccc(Cl)cc1)NC(=N)Nc1ccc(Cl)cc1 [Chlorhexidine hydrochloride]
normalised indicator fluorescence [1]: 1.01
normalised indicator fluorescence [2]: 1.01

NC(=O)N/N=C/c1ccc([N+](=O)[O-])o1 [Furacilin]
normalised indicator fluorescence [1]: 1.11
normalised indicator fluorescence [2]: 1.05

C[C@H]1[C@H](C)CC[C@]2(C(=O)O[C@@H]3O[C@H](CO[C@@H]4O[C@H](CO)[C@@H](O[C@@H]5O[C@H](C)[C@H](O)[C@@H](O)[C@H]5O)[C@H](O)[C@H]4O)[C@@H](O)[C@H](O)[C@H]3O)CC[C@]3(C)C(=CC[C@@H]4[C@@]5(C)C[C@@H](O)[C@H](O)[C@@](C)(CO)[C@@H]5CC[C@]43C)[C@H]12 [Asiaticoside]
normalised indicator fluorescence [1]: 1.05
normalised indicator fluorescence [2]: 1.3

CCOc1cc(C(=O)N2CCC(N3CCN(C)CC3)CC2)ccc1Nc1ncc2c(n1)N(C1CCCC1)c1ccccc1C(=O)N2C
normalised indicator fluorescence [1]: 1.2
normalised indicator fluorescence [2]: 1.03
